Results on ten compounds are retold here after PubChem BioAssay (NCATS).

Values joined by “and” are separate entries in the source; they are usually repeats but may differ in a detail not shown here. Equal values may be shown once. Records with an inconclusive call do not appear. Active and inactive are the calls of the source. Unless noted, calls come from the whole dose curve; as a rule, active = well fitted curve in the direction sought with a large enough effect; inconclusive = small, poorly fitted or top-dose-only effect, or another doubt; inactive = no such curve, though single readings can be large; an effect the other way counts as inactive or inconclusive.

The nature of experiment [1]: High-throughput drug toxicity screening in the BPDCN cell line Gen2.2 (AID 1224824; call rule not given here;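 note: cells exposed to compounds for 48 h before reading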). The settings on record: Gen2.2 BPDCN cells; at 45.8 µM (top of the series) unless noted. The procedure, abridged:
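Gen2.2, 500 cells/well, phenol red-free RPMI/10% FBS/Pen-Strep; 48 h cpd, 37 °C/5% CO2; CTG lum, 15 min RT. Norm: DMSO = 100%, bortezomib 9.2 uM final = 0%.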

Experiment [2] is described as follows: High-throughput drug toxicity screening in the BPDCN cell line Cal-1 (AID 1224825; call rule not given here). The settings on record: Cal-1 BPDCN cell viability, qHTS; at 45.8 µM (top of the series) unless noted. The procedure, abridged:
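Exponentially growing Cal-1 cells, 500 per well in phenol red-free RPMI with 10% FBS, were exposed to compounds for 48 h at 37 °C, 5% CO2. Viability was read by CellTiter-Glo luminescence and normalised to DMSO (100%) and 9.2 uM bortezomib (0%).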

A short description of experiment [3]: qHTS assay for measurement of the activity of small molecule inhibitors on Zika virus induced Caspase-3 activity in human iPSC derived neural progenitor cells (hNPCs) (AID 1224857). Note: % of control where 0% means no effect; nearly all actives have a fitted effect of over 65% in size. The procedure, abridged: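 Human iPSC-derived neural progenitor cells pretreated 1 hr with compounds, then infected with Zika virus (2 FFU/cell) for 6 hours at 37 C. Caspase-3/7 measured by Caspase-Glo luminescence; % inhibition calculated from induction scaled to uninfected (0%) and infected (100%) wells.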

Experiment [4] in a line: qHTS assay for measurement of the activity of small molecule inhibitors on Zika virus induced Caspase-3 activity in human astrocytoma cells (AID 1224859).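 Note: plate controls were ZIKV-infected untreated cells for no effect and uninfected cells for full effect.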 The procedure, abridged:
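SNB-19 astrocytoma cells, 250/well, pretreated 1 h with compounds, then Zika virus at 2 FFU/cell for 6 h at 37 C; Caspase-Glo 3/7 luminescence after 30 min; percent inhibition normalised to uninfected and infected controls.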
A general note: Quantitative high-throughput screening tests each substance at several concentrations.

Experiment [5] is described as follows: qHTS Screen of the MIPE 4.0 Collection Against Ewings Sarcoma (RDES) (AID 1259252). Note: nearly all actives have a fitted effect of over 35% in size. Note: potency is the fitted concentration of half-maximal effect. The procedure, abridged: (§1)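 Here, cells in 5% FBS RPMI were exposed for two days (48 h) to compound dilutions added four hours after plating. ATP-based CellTiter-Glo luminescence measured viability, normalized to vehicle and no-cell blanks.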
Experiment [6] in a line: qHTS Screen of the MIPE 4.0 Collection Against Ewings Sarcoma (TC71) (AID 1259253). Note: nearly all actives have a fitted effect of over 40% in size. Note: potency is the fitted concentration of half-maximal effect. The procedure, abridged:
as §1

Experiment [7] can be described thus: qHTS Screen of the MIPE 4.0 Collection Against Ewings Sarcoma (TC32) (AID 1259256). Note: nearly all actives have a fitted effect of over 45% in size. Note: potency is the fitted concentration of half-maximal effect. A digest of the protocol:
as §1

Experiment [8] can be described thus: qHTS assay to identify small molecule inhibitors of chordoma cells - UCH-2 (AID 1259356). Note: % is set by controls: 0 for no effect and ±100 for the full control effect.
Experiment [9] in a line: P-glycoprotein substrates identified in KB-8-5-11 adenocarcinoma cell line, qHTS therapeutic library screen (AID 1346987). Note: nearly all actives have a fitted effect of over 65% in size. Note: potency is the fitted concentration of half-maximal effect. The settings on record: outcome: dose series up to 44.5 µM unless noted. A digest of the protocol:
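KB-8-5-11, a colchicine-selected P-gp-overexpressing KB-3-1 subline, was grown without colchicine for the assay. Cells were seeded at 500 cells/well, dosed in concentration-response and incubated 72 h at 37 degree C, 5% CO2. Viability was read by CellTiter-Glo luminescence.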

The nature of experiment [10]: Natriuretic polypeptide receptor (hNpr1) antagonism - Pilot counterscreen GloSensor control cell line (AID 1347045; calls by dose curve; note: potency is the fitted concentration of half-maximal effect). A digest of the protocol:
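HEK293 cGMP GloSensor cells preloaded 2 h with 2% GloSensor reagent, then compound 30 min before baseline luminescence read. Stimulated with 50 uM sodium nitroprusside, 20 min at room temperature, then read again; counterscreen for Npr1 antagonism.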
For orientation: Counterscreens check selectivity or assay interference.

Experiment [11] can be described thus: qHTS profiling of the MIPE4 collection as inhibitors of Plasmodium falciparum (HB3) proliferation (AID 743347; call rule not given here;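 note: plate controls were DMSO vehicle wells for no effect and artemisinin wells for full effect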). The settings on record: P. falciparum HB3 in erythrocytes, SYBR Green DNA, 72 h; at 28.5 µM (top of the series) unless noted. The procedure, abridged:
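Erythrocytes infected with P. falciparum (0.3% parasitemia, 2.5% hematocrit) incubated with compounds 72 h at 37 C, 5% CO2. Lysis with saponin/Triton buffer containing SYBR Green I, overnight at room temperature in the dark; DNA fluorescence (485/535 nm) normalised to 0.29 uM artemisinin and DMSO.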

The nature of experiment [12]: qHTS Screen of the MIPE 4.0 Collection Against Ewings Sarcoma (EW8) (AID 1259255).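 Note: 100% = DMSO-treated cells and 0% = medium-only wells without cells; nearly all actives have a fitted effect of over 35% in size.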 The procedure, abridged: as §1
The nature of experiment [13]: qHTS assay to identify small molecule inhibitors of chordoma cells - UCH-1 (AID 1259355). Note: % is set by controls: 0 for no effect and ±100 for the full control effect; nearly all actives have a fitted effect of over 55% in size. The procedure, abridged:
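Luminescent ATP read-out (CellTiter-Glo, 30min at room temperature) measured viability of UCH-1 cells exposed for 48hr to test drugs at 15 concentrations, co-dosed with a five-agent combination of auranofin, camptothecin, doxorubicin, rubitecan and topotecan.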

Experiment [14] is described as follows: Identifying Small Molecule Inhibitors of Pancreatic Cancer Stem Cells (SN12C, Adherent) (AID 1259358).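 Note: cell survival measured after 48 h of compound exposure.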 The procedure, abridged: (§2)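 Luminescent ATP readout (CellTiter-Glo) quantifies surviving cells after a 48 h drug incubation. Normalization uses DMSO wells as no inhibition and media-only wells as full inhibition; bortezomib served as positive control.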
Experiment [15] is described as follows: Identifying Small Molecule Inhibitors of Pancreatic Cancer Stem Cells (SN12C, Spheroid) (AID 1259360).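 Note: 100% = DMSO-treated cells and 0% = wells without cells.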 A digest of the protocol:
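Pre-formed 14-day tumor spheroids or adherent cells dosed and incubated 48 h, 37C, 5% CO2. Viability assessed by CellTiter-Glo.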

Experiment [16] can be described thus: Identifying Small Molecule Inhibitors of Pancreatic Cancer Stem Cells (A278, Adherent) (AID 1259361).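 For viability (% of control): 100% = DMSO-treated cells and 0% = cell-free media-only wells.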 Note: nearly all actives have a fitted effect of over 35% in size. The procedure, abridged: as §2

On to `COc1cc2c(c(OC)c1OC)-c1ccc(OC)c(=O)cc1[C@@H](NC(C)=O)CC2`, for which the cell viability, % of control (lower = more cytotoxic) in experiment [1] was found to be 10.1%. For the same compound, the viability (% of control) in experiment [2] was 11.2%. Moreover, the Potency entry in [3], in [4], in experiment [5], in [6], in [7] and in [10] was “inactive” each time. Also, in experiment [8], the result was inactive. Moreover, in experiment [9], the Potency was 23.1 µM (active) and 132 nM (active).
In experiment [11], `COc1ccc(C2CNC(=O)C2)cc1OC1CCCC1` (stereo not drawn) showed a growth, % of control of 98.4%. The cell viability, % of control (lower = more cytotoxic) in experiment [1] was 170%. For the same compound, the viability (% of control) in experiment [2] turned out to be 117%. Besides, the Potency entry in experiment [3], in [4], in experiment [5], in experiment [6], in experiment [12] and in experiment [7] was “inactive” in each case. The Potency result in experiment [13], in experiment [9] and in experiment [10] was “inactive” throughout. In experiment [8], the outcome was inactive.
Turning to `Cn1ccc2cc3c(cc21)CCN3C(=O)Nc1cccnc1`, in [11], the growth, % of control came to 56%. The cell viability, % of control (lower = more cytotoxic) in experiment [1] was determined as 100%. Moreover, the viability (% of control) in experiment [2] worked out at 69.5%. The Potency entry in [3], in experiment [4], in experiment [13], in [14] and in experiment [9] was “inactive” each time. Further, the results for the Potency in experiment [5] and in [6] were 16.6 µM (active) and 23.5 µM (active), respectively. The compound was called inactive in experiment [8] and in experiment [15]. Also, in experiment [16], the IC50 (viability decrease) entry is “inactive”.
For `O=c1c(O)c(-c2ccc(O)c(O)c2)oc2cc(O)cc(O)c12`, the growth, % of control in experiment [11] turned out to be 11.6%. The cell viability, % of control (lower = more cytotoxic) in experiment [1] came out at 108%. In addition, the viability (% of control) in [2] turned out to be 34.4%. The Potency result in experiment [3], in experiment [4], in experiment [13], in experiment [9] and in experiment [10] was “inactive” each time. Further, the Potency was 10.5 µM (active) in experiment [5], 18.7 µM (active) in experiment [6] and 20.9 µM (active) in [7]. For the same compound, the outcome in experiment [8] was inactive. The IC50 (viability decrease) in experiment [16] is 29.6 µM (active).
With `CN(C)CCC=C1c2ccccc2C=Cc2ccccc21`, the growth, % of control in experiment [11] came to 68.3%. The cell viability, % of control (lower = more cytotoxic) in experiment [1] came to 41.3%. Also, in experiment [2], the viability (% of control) amounted to 67.7%. For the same compound, the Potency result in experiment [3], in experiment [4], in [13], in experiment [9] and in experiment [10] was “inactive” in each case. Also, the Potency in experiment [6] was 20.9 µM (active); in experiment [7], 16.6 µM (active). Also, the call in experiment [8] was inactive.
For `CN(CCOc1ccc(NS(C)(=O)=O)cc1)CCc1ccc(NS(C)(=O)=O)cc1`, the growth, % of control in [11] came to 56.2%. In addition, the cell viability, % of control (lower = more cytotoxic) in experiment [1] came to 181%. Moreover, in [2], the viability (% of control) turned out to be 112%. In addition, the Potency result in experiment [3], in experiment [4], in [13] and in [9] was “inactive” throughout. Moreover, the Potency in experiment [6] was 16.6 µM (active).
For `CC1(CN2CCC(n3c(=O)[nH]c4ccccc43)CC2)OCc2ccccc2-n2cccc21` (stereo not drawn), in experiment [14], the Potency entry was “inactive”.
Consider `CN(C)C(=O)C(CCN1CCC(O)(c2ccc(Cl)cc2)CC1)(c1ccccc1)c1ccccc1`, for which the cell viability, % of control (lower = more cytotoxic) in [1] was determined as 71%. In addition, the Potency entry in experiment [3] was “inactive”. In addition, the Potency in experiment [6] is 20.9 µM (active); in experiment [7] it was 18.7 µM (active); in experiment [9], 18.7 µM (active); in [10] it was 26.1 µM (active). Moreover, in experiment [8], the call was inactive.
As to `NCCCCCC(=O)O`, in experiment [11], the growth, % of control came to 708%. In addition, in [1], the cell viability, % of control (lower = more cytotoxic) was 140%. In addition, the Potency result in [3], in experiment [4], in experiment [12], in [13], in [9] and in experiment [10] was “inactive” in each case. Moreover, the result in experiment [8] was inactive.
As for `O=C1Cc2cc(CCN3CCN(c4nsc5ccccc45)CC3)c(Cl)cc2N1`, the growth, % of control in experiment [11] was 9.47%. In experiment [1], the cell viability, % of control (lower = more cytotoxic) was determined as 199%. Moreover, the Potency entry in experiment [3], in experiment [13] and in experiment [9] was “inactive” each time. Further, the Potency in experiment [6] and in experiment [7] was 23.5 µM (active) in each case. Also, the call in experiment [8] was inactive.
